Active and inactive are the calls of the source. The call rests on the fitted dose curve; in most records, active means well fitted inhibition curve with a large enough effect; inactive means no such curve, though single readings can be large or run the other way.

This is an account of results in PubChem BioAssay AID624049 (National Center for Advancing Translational Sciences (NCATS), 2012).

Chain of Dual specificity protein kinase CLK3 (Homo sapiens) (P49761 whole entry, looked up, canonical isoform): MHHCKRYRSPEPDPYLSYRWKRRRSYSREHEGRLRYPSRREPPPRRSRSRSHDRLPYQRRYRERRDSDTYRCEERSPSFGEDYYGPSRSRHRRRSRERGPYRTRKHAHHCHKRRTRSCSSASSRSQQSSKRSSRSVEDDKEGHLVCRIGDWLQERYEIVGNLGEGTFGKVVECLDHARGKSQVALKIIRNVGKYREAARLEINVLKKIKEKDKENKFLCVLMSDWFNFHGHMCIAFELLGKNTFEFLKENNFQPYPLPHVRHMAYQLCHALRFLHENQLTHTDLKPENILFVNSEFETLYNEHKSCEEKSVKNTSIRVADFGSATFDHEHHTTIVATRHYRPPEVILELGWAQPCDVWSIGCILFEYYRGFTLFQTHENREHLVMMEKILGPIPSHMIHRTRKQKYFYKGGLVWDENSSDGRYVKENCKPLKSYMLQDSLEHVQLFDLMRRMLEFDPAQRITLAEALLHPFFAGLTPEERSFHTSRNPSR

This test concerns the target Dual specificity protein kinase CLK3 (Homo sapiens) (UniProt P49761). The test is described as follows: Reaction Biology data for inhibitors of CLK3: Probe SAR. Particulars: Reaction Biology CLK3 kinase assay, 10 uM ATP; series mostly up to 10 µM; activity change, negative = inhibition: at the top concentration. The source says:
Alternative splicing of pre-mRNAs plays a major role in the regulation of eukaryotic gene expression. Alternative splicing is now thought to be one of the primary reasons for the complexity of higher organisms leading to an average of three protein isoforms per gene. Aberrant splicing can lead to a number of diseases and is known to play a role in rare genetic diseases such as progeria syndrome. Hutchinson-Gilford Progeria Syndrome (HGPS) is a pediatric premature aging disease caused by a spontaneous mutation in the lamin A/C (LMNA) gene due to a single point mutation in the lamin A gene effecting 1 in 4 million people. To identify both specific splicing modulators of the lamin A gene as well as general splicing modulators, a cell-based HTS assay was developed using a minigene reporter system (AIDs, 1459 & 1487). […] This AID summarizes the characterization of lead compounds in Clk3. NIH Molecular Libraries Probe Production Centers Network [MLPCN] NIH Chemical Genomics Center [NCGC] MLPCN Grant: MH084827 Assay Submitter (PI): Tom Misteli
Compound IC50s were determined at Reaction Biology (http://www.reactionbiology.com) with ten concentration points starting at 10 uM in the assay using a 3-fold dilution series. The control compound staurosporine was also tested in the 10-dose IC50 mode with the same 3-fold serial dilution, again starting at 10 uM. All kinase reactions were performed using 10 uM ATP in the assay. 100% activity was taken from kinase reactions with DMSO alone (the vehicle used for compound stock solutions).
Turning to `Cc1nc(CN(C)c2ncnc3ccc(-c4ccc5[nH]ncc5c4)cc23)cs1`, the Potency is 792 nM (active).
Turning to `Clc1cc(Cl)cc(CNc2nccc(-c3ccc4c(c3)OCO4)n2)c1`, the “activity change, negative = inhibition” value was -36.1% (inactive).
For `COc1ccc(-c2ccnc(NCc3ccc(Cl)cc3)n2)cc1`, the “activity change, negative = inhibition” value is -32.5% (inactive).
In the case of `c1cncc(CNc2nccc(-c3ccc4c(c3)OCO4)n2)c1`, the Potency was 1470 nM (active).
`FC(F)(F)c1cccc(Nc2nccc(-c3ccc4c(c3)OCO4)n2)c1`: the “activity change, negative = inhibition” value was -41.4% (inactive).
Turning to `COc1cccc(-c2ccnc(NCc3ccc(Cl)cc3)n2)c1`, the “activity change, negative = inhibition” value was -23.4% (inactive).
Consider `Brc1ccc(CNc2nccc(-c3ccc4c(c3)OCO4)n2)cc1Br`, for which the Potency was 3230 nM (active).
As to `Cc1nc(CN(C)c2ncnc3ccc(-c4ccc5c(c4)OCO5)cc23)cs1`, the Potency is 403 nM (active).
Regarding `COc1cccc(-c2ccnc(NCc3ccc(Cl)c(Cl)c3)n2)c1`, the “activity change, negative = inhibition” value is -17.7% (inactive).
The same measure, in the same setting: in the case of `c1cncc(CNc2ccnc(-c3ccc4cn[nH]c4c3)n2)c1` it was -29.7% (inactive).
Take `c1cncc(CNc2nccc(-c3ccc4[nH]ncc4c3)n2)c1`: the Potency is 2660 nM (active).
Take `Cc1nc(CNc2ncnc3ccc(-c4ccc5c(c4)OCO5)cc23)cs1`: the Potency is 1260 nM (active).
On to `COc1ccc(-c2ccnc(NCc3ccc(Cl)c(Cl)c3)n2)cc1`, for which the “activity change, negative = inhibition” value is -27.3% (inactive).
As to `c1nc(NCC2CCCO2)c2cc(-c3ccc4c(c3)OCO4)ccc2n1` (stereo not drawn), the Potency was 836 nM (active).
For `c1cncc(CNc2ncncc2-c2ccc3c(c2)OCO3)c1`, the “activity change, negative = inhibition” value is -14.6% (inactive).
Take `c1cncc(CNc2ccnc(-c3ccc4[nH]ncc4c3)n2)c1`: the “activity change, negative = inhibition” value was -30.7% (inactive).
Still for that read-out and setting: in the case of `Cc1c(-c2ccnc(NCc3cccnc3)n2)sc(=O)n1C` it was -21.9% (inactive); in that of `COc1ccc(-c2ccnc(NCc3ccc(Cl)c(Cl)c3)n2)cc1OC`, -14.5% (inactive); in that of `Clc1ccc(CNc2nccc(-c3ccc4c(c3)OCCO4)n2)cc1Cl`, -48.6% (inactive).
For `Clc1ccc(CNc2ccnc(-c3ccc4[nH]ncc4c3)n2)cc1Cl`, the “activity change, negative = inhibition” value was -29.6% (inactive).
For the molecule `Clc1ccc(CNc2nccc(-c3ccc4c(c3)OCO4)n2)cc1Cl`, the Potency was 3630 nM (active).
Take `Clc1ccc(Nc2nccc(-c3ccc4c(c3)OCO4)n2)cc1`: the “activity change, negative = inhibition” value is -26.4% (inactive).
In the case of `Clc1ccc(CNc2ccnc(-c3ccc4c(c3)OCO4)n2)cc1Cl`, the “activity change, negative = inhibition” value was -15.8% (inactive).
For the molecule `c1cc(-c2ccc3c(c2)OCO3)nc(Nc2ccc3c(c2)OCO3)n1`, the “activity change, negative = inhibition” value was -30.6% (inactive).
As to `Cc1c(-c2ccnc(NCc3ccc(Cl)cc3)n2)sc(=O)n1C`, the “activity change, negative = inhibition” value was -20.7% (inactive).
For `Clc1cc(Cl)cc(CNc2ncncc2-c2ccc3c(c2)OCO3)c1`, the “activity change, negative = inhibition” value was -53.4% (inactive).
As to `Brc1cc(Br)cc(CNc2nccc(-c3ccc4c(c3)OCO4)n2)c1`, the “activity change, negative = inhibition” value is -27.2% (inactive).
Take `Clc1ccc(CNc2ncncc2-c2ccc3c(c2)OCO3)cc1`: the “activity change, negative = inhibition” value was -23.4% (inactive).
In the case of `Clc1ccc(CNc2ncncc2-c2ccc3c(c2)OCO3)cc1Cl`, the “activity change, negative = inhibition” value was -34.5% (inactive).
`O=[N+]([O-])c1cc(Nc2nccc(-c3ccc4c(c3)OCO4)n2)cc(C(F)(F)F)c1`: the “activity change, negative = inhibition” value is -34.3% (inactive).
Take `FC(F)(F)c1cc(Br)cc(Nc2nccc(-c3ccc4c(c3)OCO4)n2)c1`: the “activity change, negative = inhibition” value was -14.1% (inactive).
For `Clc1ccc(CNc2nccc(-c3ccc4cn[nH]c4c3)n2)cc1Cl`, the “activity change, negative = inhibition” value is -28.4% (inactive).
As to `Clc1ccc(CNc2nccc(-c3ccc4[nH]ncc4c3)n2)cc1Cl`, the Potency was 2930 nM (active).
